Reference: PubChem BioAssay (NCATS)
Records with an inconclusive call do not appear. Active and inactive are the calls of the source. Calls follow the shape of the dose curve; as a rule, active = well fitted curve in the direction sought with a large enough effect; inconclusive = small, poorly fitted or top-dose-only effect, or another doubt; inactive = no such curve, though single readings can be large; an effect the other way counts as inactive or inconclusive.

Legend:
[1] = target: Glutathione peroxidase 1 (Homo sapiens) (UniProt P07203); assay: Primary qHTS Assay for Inhibitors of Recombinant Selenoprotein Glutathione Peroxidase 1 (GPX1) (AID 1845191); also: nearly all actives have a fitted effect of over 65% in size
Chain of Glutathione peroxidase 1 (Homo sapiens) (P07203 whole entry, looked up): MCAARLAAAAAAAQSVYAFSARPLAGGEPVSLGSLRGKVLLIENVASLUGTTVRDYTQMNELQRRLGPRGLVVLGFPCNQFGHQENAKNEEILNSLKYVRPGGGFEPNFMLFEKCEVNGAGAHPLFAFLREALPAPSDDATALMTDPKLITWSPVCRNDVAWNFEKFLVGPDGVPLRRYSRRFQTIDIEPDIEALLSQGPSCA
Procedure, shortened: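 GPX1 10 nM, GR 100 nM, GSH 1 mM, NADPH 0.5 mM, CHP 0.5 mM (final). 30-min cpd preincubation, RT. Ex340/Em450 read t=0, t=15 min.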

[2] = target: Phospholipid hydroperoxide glutathione peroxidase GPX4 (Homo sapiens) (UniProt P36969); assay: Primary qHTS Assay for Inhibitors of Recombinant Selenoprotein Glutathione Peroxidase 4 (GPX4) (AID 1845192); also: nearly all actives have a fitted effect of over 65% in size
Chain of Phospholipid hydroperoxide glutathione peroxidase GPX4 (Homo sapiens) (P36969 whole entry, looked up): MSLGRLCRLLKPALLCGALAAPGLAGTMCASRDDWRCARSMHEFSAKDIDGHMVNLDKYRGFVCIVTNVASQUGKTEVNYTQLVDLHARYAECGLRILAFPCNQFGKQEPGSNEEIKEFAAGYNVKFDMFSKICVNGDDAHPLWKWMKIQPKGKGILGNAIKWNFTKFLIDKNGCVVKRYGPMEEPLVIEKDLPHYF
Procedure, shortened: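 qHTS, GR-coupled: GPX4 200 nM + cpd 30 min RT → GSH 1 mM, NADPH 0.5 mM, GR 100 nM → CHP 0.5 mM start; fluor 340/450 at t0 and t15 min; no-enzyme wells as control.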

[3] = target: Luciferin 4-monooxygenase (Photinus pyralis) (UniProt P08659); assay: Primary firefly luciferase (FLuc) qHTS assay for identification of artifact compounds. (AID 1845220); also: nearly all actives have a fitted effect of over 60% in size
Procedure, shortened: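 In this counter-screen for luciferase artifacts, test compounds met substrate (10 uM each luciferin and ATP) before 10 nM enzyme started the reaction. Light output was measured 5 min later.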

[4] = system: Nanoluciferase (engineered Oplophorus gracilirostris luciferase); assay: Primary Nanoluciferase (NLuc) qHTS assay for identification of artifact compounds. (AID 1845222);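 also: NLuc secreted into diluted conditioned medium of S16 cells; series mostly up to about 54 µM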
Procedure, shortened: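 Using secreted nanoluciferase in S16 culture medium (0.22 um filtered, 1:55 dilution), compounds were preincubated 15 min at RT. Signal was generated with Nano-Glo reagent (1:100) over 5 min.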

[5] = Primary redox qHTS assay for identification of artifact compounds. (AID 1845223)
Procedure, shortened: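 Redox-cycling detection via DTT (250 uM final) oxidation coupled to Amplex Red (25 uM)/HRP (250 mU/mL) in HBSS. 15 min preincubation plus 30 min after DTT, room temperature. Ex/Em 525/598 nm; 4-parameter Hill fit against DMSO and 10 uM DA3003.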

[6] = Primary fluorescence-based thiol-reactive (MSTI) qHTS assay for identification of artifact compounds. (AID 1845221);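 also: series mostly up to about 54 µM; thiol-reactive compounds lower the probe fluorescence signal; nearly all actives have a fitted effect of over 65% in size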
Procedure, shortened: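 Compounds were incubated 1 h at room temperature in the dark with the MSTI probe (4 uM) in PBS pH 7.4, 2% DMSO. Signals were normalized between Acetyl-MSTI and MSTI.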

Measured: Potency

COc1c(C)c(OCC(O)C(C)(C)O)cc2c1CNC2=O (stereo not drawn)
not listed: [6]
inactive: all other assays above

CC(=O)OC1C(C)C2C(OC3OC(CO)C(O)C(O)C3O)OC=C(C(=O)O)C2C1OC(=O)c1ccccc1 (stereo not drawn)
not listed: [6]
inactive: all other assays above

COc1cc(O[C@@H]2O[C@H](CO[C@H]3OC[C@](O)(CO)[C@H]3O)[C@@H](O)[C@H](O)[C@H]2O)cc(OC)c1O
not listed: [6]
inactive: all other assays above

CCC/C=C1\OC(=O)C2=C1CCC(O)C2O (stereo not drawn)
not listed: [6]
inactive: all other assays above

CC(=O)/C=C/C1(O)C(C)=CC(=O)CC1(C)C (stereo not drawn)
not listed: [6]
inactive: all other assays above

COC(=O)[C@H](Cc1ccc([N+](=O)[O-])cc1)NC(=O)c1cccc2ccccc12
not listed: [6]
inactive: all other assays above

Cc1occc1C(=O)n1ccnc1
not listed: [6]
inactive: all other assays above

CC(C)CC(=O)OC[C@@]1(O)C[C@@]23CC[C@H]4[C@@](C)(CCC[C@@]4(C)C(=O)O)[C@@H]2CC[C@@H]1C3
not listed: [6]
inactive: all other assays above

CC/C=C\CC1C(CC(=O)O)CCC1OC1OC(CO)C(O)C(O)C1O (stereo not drawn)
not listed: [6]
inactive: all other assays above

COC(=O)C1(C)CCCC2(C)c3ccc(C(C)C)cc3C(O)C(O)C12 (stereo not drawn)
not listed: [6]
inactive: all other assays above

C=C1CC23CC1CCC2C12OC(=O)C(C)(C(O)C(O)C1O)C2C3C(=O)O (stereo not drawn)
not listed: [6]
inactive: all other assays above

C=C(C)[C@H]1CC[C@]2(C(=O)O)CC[C@]3(C)C(CCC4[C@@]5(C)CCC(=O)C(C)(C)C5CC[C@]43C)C12 (stereo partly drawn)
not listed: [6]
inactive: all other assays above

C=C(C(=O)OC)[C@]12O[C@@](C)(CC[C@@]3(O)/C(=C\C)C(=O)O[C@]3(C)C[C@@H]1OC(=O)C(CO)CN1CCCC1C(=O)O)CC2=O (stereo partly drawn)
not listed: [6]
inactive: all other assays above

COc1cc(OC)cc(-c2ccc3c(-c4ccc(F)cc4)[nH]nc3n2)c1
not listed: [6]
inactive: all other assays above

O=C(OC[C@H]1O[C@H](O[C@]2(CO)O[C@H](CO)[C@@H](O)[C@@H]2O)[C@H](O)[C@@H](O)[C@@H]1O)c1ccc(O)cc1
not listed: [3]
inactive: all other assays above

O=C(Nc1cc(-c2ccccc2)nn1-c1ccccc1)c1ccc([N+](=O)[O-])cc1
inactive: [1] | [2] | [4] | [5]

Cn1c2ccc(NC(=O)c3ccccc3)cc2c(=O)n2nc(C(=O)O)cc12
inactive: [1] | [2] | [4] | [5]

Cc1occc(=O)c1O[C@@H]1O[C@H](CO)[C@@H](O)[C@H](O)[C@H]1O
not listed: [3]
inactive: all other assays above

COC(=O)C(CC1(O)c2ccccc2N2C(=O)C(C)(C)N(O)C21)n1cnc2ccccc2c1=O (stereo not drawn)
not listed: [3]
inactive: all other assays above

C=CCc1cc(OC)c(OC(C)C(O)c2ccc(O)c(OC)c2)c(OC)c1 (stereo not drawn)
inactive: [1] | [2] | [4] | [5]

CCOc1ccc(-c2cc(NC(=O)c3c(F)cccc3F)c(C(=O)O)s2)cc1
inactive: [1] | [2] | [6] | [5]

COC(=O)c1cc(OC)cc(OC)c1C(=O)c1c(OC)cc2c(c1O)C1CCC(O)C(C)(O2)O1 (stereo not drawn)
inactive: [1] | [2] | [4]

O=C(c1c2ccccc2cc2ccccc12)N1CCC(N2CCC[C@@H](C(=O)N3CCOCC3)C2)CC1
not listed: [2]
inactive: all other assays above

CCOC(=O)c1ccc(NC2CCCCC2)c(N)c1
inactive: [1] | [2] | [4] | [5]
